Measurements reported in paper PMC5700166.

molecular target: T1, GST-Aq-NF-kB (Amphimedon queenslandica, UniProt A9Y5G7 2-389); assay: protein-binding microarray (PBM); PBM: ~300 nM protein, 6 mM HEPES pH 7.8, 80 mM KCl, 0.5 mM EDTA, 0.5 mM EGTA, 6% glycerol, 35 ng/ul poly-dIdC, 1% milk, 1 h, room temperature; Ap Aiptasia and Nv Nematostella (sea anemones) / Co Capsaspora / Aq Amphimedon (sponge) / Dm Drosophila / Hu human; RHD is the Rel homology domain; high values mean tight binding; details: dsDNA, one strand shown
T1 sequence: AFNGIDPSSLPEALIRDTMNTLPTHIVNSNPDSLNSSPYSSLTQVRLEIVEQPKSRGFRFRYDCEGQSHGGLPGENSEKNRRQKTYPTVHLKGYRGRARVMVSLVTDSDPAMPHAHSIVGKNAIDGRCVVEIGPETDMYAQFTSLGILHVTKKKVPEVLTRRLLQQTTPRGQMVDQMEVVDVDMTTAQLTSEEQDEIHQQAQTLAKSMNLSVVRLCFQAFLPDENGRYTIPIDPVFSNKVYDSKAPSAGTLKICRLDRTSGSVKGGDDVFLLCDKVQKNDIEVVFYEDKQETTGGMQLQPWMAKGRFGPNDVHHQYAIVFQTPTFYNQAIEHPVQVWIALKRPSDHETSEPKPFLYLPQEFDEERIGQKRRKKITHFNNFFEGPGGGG

**Q.** “CCGATTAACATCAATAAAATCCCTGATGTTAATCGGGTCTTGATTCGCTTGACGCTGCTG” was tested. Which binding signal did it give?
**A.** Its binding signal is 4.79 z-score.

**Q.** How did the binding signal turn out when “CCGATTAACATCAGAAACTCCCATGATGTTAATCGGGTCTTGATTCGCTTGACGCTGCTG” was run?
**A.** Its binding signal is 3.7 z-score.

**Q.** With “CCGATTAACATCAGGGACTTCCATGATGTTAATCGGGTCTTGATTCGCTTGACGCTGCTG” as the sequence, how does the binding signal read?
**A.** The binding signal was 5.53 z-score.

**Q.** With “CCGATTAACATCAGGAAAGCACCTGATGTTAATCGGGTCTTGATTCGCTTGACGCTGCTG” as the sequence, how does the binding signal read?
**A.** The binding signal was 5.89 z-score.

**Q.** For “CCGATTAACATCAAGGAAGTCCCTGATGTTAATCGGGTCTTGATTCGCTTGACGCTGCTG”, which binding signal is on record?
**A.** Its binding signal is 5.83 z-score.

**Q.** Which binding signal does the source give for “CCGATTAACATCAGGGAAGGCCCTGATGTTAATCGGGTCTTGATTCGCTTGACGCTGCTG” here?
**A.** Its binding signal is 6.45 z-score.

**Q.** With “CCGATTAACATCAGGAGAGCCCCTGATGTTAATCGGGTCTTGATTCGCTTGACGCTGCTG” as the sequence, how does the binding signal read?
**A.** The binding signal was 6.28 z-score.

**Q.** For “CCGATTAACATCAAGGGACTTTCTGATGTTAATCGGGTCTTGATTCGCTTGACGCTGCTG”, which binding signal is on record?
**A.** Its binding signal is 7.13 z-score.

**Q.** “CCGATTAACATCAGGGAGGCCCCTGATGTTAATCGGGTCTTGATTCGCTTGACGCTGCTG” was tested. Which binding signal did it give?
**A.** Its binding signal is 7.2 z-score.

**Q.** Which binding signal does the source give for “CCGATTAACATCAGGGGACTTCATGATGTTAATCGGGTCTTGATTCGCTTGACGCTGCTG” here?
**A.** The binding signal was 5.48 z-score.

**Q.** For “CCGATTAACATCAGGGACTTCACTGATGTTAATCGGGTCTTGATTCGCTTGACGCTGCTG”, which binding signal is on record?
**A.** The binding signal was 5.14 z-score.

**Q.** How did the binding signal turn out when “CCGATTAACATCAAAGAAGTCCCTGATGTTAATCGGGTCTTGATTCGCTTGACGCTGCTG” was run?
**A.** The binding signal was 5.56 z-score.

**Q.** For “CCGATTAACATCAAAAAGCCCCTTGATGTTAATCGGGTCTTGATTCGCTTGACGCTGCTG”, which binding signal is on record?
**A.** The binding signal was 7.9 z-score.

**Q.** “CCGATTAACATCAGAAATTACCCTGATGTTAATCGGGTCTTGATTCGCTTGACGCTGCTG” was tested. Which binding signal did it give?
**A.** The binding signal was 5.95 z-score.

**Q.** With “CCGATTAACATCAGGGCTCCCCATGATGTTAATCGGGTCTTGATTCGCTTGACGCTGCTG” as the sequence, how does the binding signal read?
**A.** The binding signal was 2.46 z-score.

**Q.** For “CCGATTAACATCAAAAATGCCCCTGATGTTAATCGGGTCTTGATTCGCTTGACGCTGCTG”, which binding signal is on record?
**A.** The binding signal was 6.07 z-score.

**Q.** For “CCGATTAACATCAGGAAAGTCCCTGATGTTAATCGGGTCTTGATTCGCTTGACGCTGCTG”, which binding signal is on record?
**A.** Its binding signal is 9.81 z-score.

**Q.** With “CCGATTAACATCACGGGATTACCTGATGTTAATCGGGTCTTGATTCGCTTGACGCTGCTG” as the sequence, how does the binding signal read?
**A.** The binding signal was 4.66 z-score.

**Q.** Which binding signal does the source give for “CCGATTAACATCAGGGTTTCACCTGATGTTAATCGGGTCTTGATTCGCTTGACGCTGCTG” here?
**A.** The binding signal was 3.71 z-score.

**Q.** For “CCGATTAACATCAGAAAAATACCTGATGTTAATCGGGTCTTGATTCGCTTGACGCTGCTG”, which binding signal is on record?
**A.** Its binding signal is 3.17 z-score.

**Q.** “CCGATTAACATCACGGTAATTCCTGATGTTAATCGGGTCTTGATTCGCTTGACGCTGCTG” was tested. Which binding signal did it give?
**A.** Its binding signal is 4.04 z-score.

**Q.** Which binding signal does the source give for “CCGATTAACATCAAAATACCCCTTGATGTTAATCGGGTCTTGATTCGCTTGACGCTGCTG” here?
**A.** The binding signal was 6.58 z-score.

**Q.** “CCGATTAACATCAGGGACATCCCTGATGTTAATCGGGTCTTGATTCGCTTGACGCTGCTG” was tested. Which binding signal did it give?
**A.** The binding signal was 7.32 z-score.

**Q.** How did the binding signal turn out when “CCGATTAACATCACGGGATTTCGTGATGTTAATCGGGTCTTGATTCGCTTGACGCTGCTG” was run?
**A.** Its binding signal is 1.91 z-score.

**Q.** “CCGATTAACATCAAACCTTCCCCTGATGTTAATCGGGTCTTGATTCGCTTGACGCTGCTG” was tested. Which binding signal did it give?
**A.** Its binding signal is 4.92 z-score.

**Q.** With “CCGATTAACATCAGGCAAGCCCCTGATGTTAATCGGGTCTTGATTCGCTTGACGCTGCTG” as the sequence, how does the binding signal read?
**A.** The binding signal was 5.11 z-score.

**Q.** “CCGATTAACATCAGGGATTGCCCTGATGTTAATCGGGTCTTGATTCGCTTGACGCTGCTG” was tested. Which binding signal did it give?
**A.** The binding signal was 6.11 z-score.

**Q.** For “CCGATTAACATCAGGGAGTTCACTGATGTTAATCGGGTCTTGATTCGCTTGACGCTGCTG”, which binding signal is on record?
**A.** The binding signal was 4.22 z-score.

**Q.** With “CCGATTAACATCAGAAATACCCATGATGTTAATCGGGTCTTGATTCGCTTGACGCTGCTG” as the sequence, how does the binding signal read?
**A.** The binding signal was 4.73 z-score.

**Q.** With “CCGATTAACATCAGGAAATCACCTGATGTTAATCGGGTCTTGATTCGCTTGACGCTGCTG” as the sequence, how does the binding signal read?
**A.** The binding signal was 4.87 z-score.

**Q.** With “CCGATTAACATCAGGGTTTTTAGTGATGTTAATCGGGTCTTGATTCGCTTGACGCTGCTG” as the sequence, how does the binding signal read?
**A.** The binding signal was 2.58 z-score.

**Q.** With “CCGATTAACATCAGGGGCTTCACTGATGTTAATCGGGTCTTGATTCGCTTGACGCTGCTG” as the sequence, how does the binding signal read?
**A.** The binding signal was 4.89 z-score.

**Q.** “CCGATTAACATCAAGGGGGGTTATGATGTTAATCGGGTCTTGATTCGCTTGACGCTGCTG” was tested. Which binding signal did it give?
**A.** Its binding signal is 5.77 z-score.

**Q.** How did the binding signal turn out when “CCGATTAACATCAGGAAGCCCCATGATGTTAATCGGGTCTTGATTCGCTTGACGCTGCTG” was run?
**A.** Its binding signal is 4.02 z-score.

**Q.** For “CCGATTAACATCAGGAAATTACCTGATGTTAATCGGGTCTTGATTCGCTTGACGCTGCTG”, which binding signal is on record?
**A.** Its binding signal is 5.23 z-score.

**Q.** Which binding signal does the source give for “CCGATTAACATCAAGGGAACCCCTGATGTTAATCGGGTCTTGATTCGCTTGACGCTGCTG” here?
**A.** Its binding signal is 5.18 z-score.

**Q.** “CCGATTAACATCAGATCCCCCCCTGATGTTAATCGGGTCTTGATTCGCTTGACGCTGCTG” was tested. Which binding signal did it give?
**A.** The binding signal was 5.39 z-score.

**Q.** Which binding signal does the source give for “CCGATTAACATCAGAGAAGCCCCTGATGTTAATCGGGTCTTGATTCGCTTGACGCTGCTG” here?
**A.** Its binding signal is 5.35 z-score.

**Q.** How did the binding signal turn out when “CCGATTAACATCAGGAGAGTCCCTGATGTTAATCGGGTCTTGATTCGCTTGACGCTGCTG” was run?
**A.** The binding signal was 7.1 z-score.

**Q.** How did the binding signal turn out when “CCGATTAACATCAGGGAGGTACCTGATGTTAATCGGGTCTTGATTCGCTTGACGCTGCTG” was run?
**A.** Its binding signal is 3.92 z-score.
